From PubChem
Most compounds without a hit are left out; they make up all but 19% or so of the library.
TDP1 cell CPT: growth inhibition of DT40 Tdp1-/-;hTDP1 cells with camptothecin (screen for TDP1 inhibitors); chicken DT40 Tdp1-/-;hTDP1 cells + 20 nM CPT, ATP luminescence, 48 h; Potency, µM (doses to about 46.2 µM), without a hit: at the highest dose activity change, negative = growth inhibition, usual class: inhibitors; actives 12% (n = 420,000); AID 686979; note: nearly all actives have a fitted effect of over 55% in size
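Cell growth measured by CellTiter-Glo luminescence after a minimum 48 h, 37 C compound exposure with 20 nM CPT in Tdp1-knockout DT40 cells stably expressing hTDP1, seeded 400/well; qHTS titration format.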
TDP1 block: inhibitors of human tyrosyl-DNA phosphodiesterase TDP1; Q9NUW8; recombinant TDP1, AlphaScreen DNA substrate cleavage; Potency, µM (doses to about 130 µM), for inactives: top-dose activity change, negative = inhibition, hits mostly inhibitors; actives 0.28% (n = 350,000); AID 485290; note: nearly all actives have a fitted effect of over 40% in size
Target sequence (Q9NUW8 whole entry, looked up): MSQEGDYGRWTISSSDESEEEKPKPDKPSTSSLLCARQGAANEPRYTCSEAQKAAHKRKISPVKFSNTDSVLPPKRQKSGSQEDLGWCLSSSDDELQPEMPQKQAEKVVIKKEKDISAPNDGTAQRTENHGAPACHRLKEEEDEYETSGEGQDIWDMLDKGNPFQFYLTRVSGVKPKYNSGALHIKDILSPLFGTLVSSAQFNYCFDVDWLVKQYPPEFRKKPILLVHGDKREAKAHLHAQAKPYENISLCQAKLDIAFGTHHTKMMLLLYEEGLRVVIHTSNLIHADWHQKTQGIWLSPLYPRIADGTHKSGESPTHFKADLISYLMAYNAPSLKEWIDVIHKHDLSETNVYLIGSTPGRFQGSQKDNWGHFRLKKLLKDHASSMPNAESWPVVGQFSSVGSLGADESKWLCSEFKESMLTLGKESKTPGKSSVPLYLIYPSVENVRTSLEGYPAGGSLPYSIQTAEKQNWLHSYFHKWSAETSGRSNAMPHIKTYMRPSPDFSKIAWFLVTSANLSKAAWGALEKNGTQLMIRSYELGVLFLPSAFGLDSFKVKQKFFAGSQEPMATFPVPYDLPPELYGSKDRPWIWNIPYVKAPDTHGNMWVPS
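Compounds were preincubated with Tdp1 (1 nM final) for 15 min at room temperature before substrate (15 nM final) started a 5 min reaction; beads (10 ug/ml final) were then added for 10 min before AlphaScreen detection.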
Gal4-VP16 FLuc: inhibits Gal4-VP16 luciferase reporter, ROR gamma counter-screen | Drosophila S2 Gal4-VP16 UAS-luciferase, luminescence, 20 h | Potency, µM (titrated, usually from 53.6 µM), inactives show top-dose activity, negative = inhibition, actives largely listed as inhibitors | actives 3.5% (n = 310,000);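 note: Gal4-VP16 expression switched on by copper sulfate through the metallothionein promoter; nearly all actives have a fitted effect of over 50% in size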
DT40 TDP1 no CPT: qHTS for Inhibitors of human tyrosyl-DNA phosphodiesterase 1 (TDP1): qHTS in cells in absence of CPT. DT40 Tdp1-/- hTDP1 cells, no CPT, ATP luminescence, 48 h. Potency, µM (highest dose often 46.2 µM), inactives show at the highest dose activity change, negative = growth inhibition, actives largely listed as inhibitors. actives 15% (n = 420,000); note: nearly all actives have a fitted effect of over 55% in size
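Chicken DT40 Tdp1-/- cells stably complemented with human TDP1 were seeded at 400 cells/well with DMSO in place of 20 nM camptothecin. After compound pinning, cells grew at least 48 hr at 37 °C; viability read by CellTiter-Glo luminescence.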
RORg inh: ROR gamma (mouse) transcription inhibition. P51450. Drosophila S2 Gal4-RORgamma UAS-luciferase reporter, 20 h. Potency, µM (highest dose often 53.6 µM), without a hit: at the highest dose activity change, negative = inhibition, actives largely listed as inhibitors. actives 5.4% (n = 310,000). AID 2551; note: nearly all actives have a fitted effect of over 60% in size
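Drosophila Schneider cells stably carrying a metallothionein-driven Gal4 DBD–ROR gamma fusion and a UAS-Photinus luciferase reporter were exposed to compound for 1 hr, then induced with copper sulfate (700 uM final) for 20 hr at ambient temperature before luminescence reading.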
Active calls of the source: *; ? = inconclusive; / = not tested or not shown; [ ] = another dose, or the depositor's remark. Calls come from the whole dose curve; as a rule, active = well fitted curve in the direction sought with a large enough effect; inconclusive = small, poorly fitted or top-dose-only effect, or another doubt; inactive = no such curve, though single readings can be large; an effect the other way counts as inactive or inconclusive. % is set by controls: 0 for no effect and ±100 for the full control effect; potency is the fitted concentration of half-maximal effect.

SMILES	TDP1 cell CPT	TDP1 block	Gal4-VP16 FLuc	DT40 TDP1 no CPT	RORg inh
Cc1ccc(C)c(C(=O)COc2ccc(C)nc2[N+](=O)[O-])c1	7.31µM*	-1.8%	?	14.6µM*	?
CCc1ccccc1NC(=O)Nc1ccc(F)cc1	?	-5.4%	6.5%	-27.2%	20.8%
Cc1ccc(S(=O)(=O)N2CCN(Cc3csc(C)n3)CC2)cc1	15.8%	3.9%	1.3%	-19.9%	-13.2%
Cc1cc(C(=O)Cn2nc(C(=O)O)c3ccccc3c2=O)c(C)n1CC(F)(F)F	-9.6%	-3.5%	1.5%	-4.0%	1.8%
Cc1c(CCOC(=O)CC23CC4CC(CC(C4)C2)C3)sc[n+]1Cc1ccccc1	2.06µM*	1.9%	-14.2%	1.84µM*	35.1%
O=C(Nc1cc(Cl)ccc1-n1cncn1)c1ccc([N+](=O)[O-])o1	7.31µM*	2.4%[0.505 µM]	/	10.3µM*	/
Oc1ccc(COc2ccccc2Cl)c2cccnc12	/	2.7%	/	/	/
Cc1ccc(S(=O)(=O)N2[C@H](CC(=O)c3ccc(Cl)c(Cl)c3)OC[C@@H]2C(C)C)cc1	-8.4%	/	/	-11.8%	/
CCc1cc(=O)[nH]c(SCc2nc(-c3cccc(Cl)c3)no2)n1	18.4µM*	0.0%	/	16.4µM*	/
Cc1ccc2c(c1)COc1c3ccc(C(=O)NCC4CC4)cc3nn1-2	?	2.4%	-24.3%	20.6µM*	-38.8%
Cc1ccc(CNC(=O)C2(C)Oc3ccccc3NC2=O)cc1 (configuration not stated)	-17.5%	1.9%	9.2%	-1.8%	1.4%
CCN(Cc1ccccc1)C(=O)c1oc2ccc(S(=O)(=O)N3CCOCC3)cc2c1C	?	0.9%	-2.1%	-26.2%	34.9%
CCCCc1c(-c2ccccc2OC)ncn1CCc1ccccc1Cl	7.31µM*	/	/	14.6µM*	/
O=C(C1=C[C@@H](c2ccccc2)C[C@@H](OCc2ccc(CO)cc2)O1)N1CCN(Cc2ccc3c(c2)OCO3)CC1	18.4µM*	6.4%	-20.1%	20.6µM*	-0.1%
O=C(COc1ccccc1C(=O)O)Nc1nc2ccc([N+](=O)[O-])cc2s1	?	2.9%	?	-22.5%	-5.3%
CN(Cc1ccccc1)S(=O)(=O)c1ccc(Cl)c(C(=O)NCCCN2CCCC2=O)c1	?	/	/	16.4µM*	/
O=C(NCCc1ccccn1)c1cc(-c2ccc(Cl)c(Cl)c2Cl)nc2ccccc12	?	0.0%	?	18.4µM*	?
Cc1nnc(SCC(=O)N(C(C)C)C(C)C)[nH]c1=O	5.6%	5.6%	6.6%	-4.1%	6.3%
O=C(Nc1nnc(C2=COCCO2)o1)c1ccc(S(=O)(=O)N2CCCC2)cc1	?	9.2%	-6.8%	?	17.4%
COC(=O)[C@]1(C)N[C@H](c2ccc(-c3cccc(Cl)c3)cc2)[C@@H]2C(=O)N(C)C(=O)[C@@H]21	?	-10.0%	/	?	/
N#Cc1nc(COc2ccc(Cl)cc2Cl)oc1N1CCN(c2ccccc2)CC1	?	1.6%	11.1%	?	?
C=C(C)CN(CC)c1nc(N)c2c(N)nc3c(c2c1C#N)CC(=O)N3C12CC3CC(CC(C3)C1)C2	3.26µM*	8.8%	-8.1%	3.26µM*	-15.0%
CC1(C(=O)NS(=O)(=O)c2ccc(Cl)cc2)CCN1C(=O)Cc1cc(F)ccc1F (configuration not stated)	-20.9%	/	/	-0.8%	/
Cc1cc(N/N=C/c2ccc(N(C)C)cc2)nc(NCc2ccccc2)n1	7.31µM*	/	-3.2%	5.8µM*	-27.9%
COC(=O)c1sc(=S)sc1C(=O)OC	29.1µM*	-13.8%	?	?	14.1µM*
SMILES	TDP1 cell CPT	TDP1 block	Gal4-VP16 FLuc	DT40 TDP1 no CPT	RORg inh
CSc1sc(-c2ccnc(SCCS(C)(=O)=O)n2)c(-c2ccccc2)c1C#N	?	0.0%	-25.6%	18.4µM*	11.9%
Cc1ccc(/C=N/NC(=O)c2nnn(-c3nonc3N)c2C)o1	-19.5%	2.4%	-4.1%	25.9%	3.0%
CC(C)N(c1ccccc1)c1ccc(NC(=S)NCCN(C)C)cc1	?	-2.5%	-3.9%	20.6µM*	0.6%
CCCCC(=O)Nc1cccc(C(C)O)c1 (configuration not stated)	/	0.0%	10.1%	/	-16.9%
O=C(Nc1nnc(-c2ccc(F)cc2)o1)c1cc(Cl)sc1Cl	25.9µM*	8.5%	2.51µM*	20.6µM*	3.16µM*
CC(C)(C)c1nnc2sc(SCC(=O)c3cccs3)nn2c1=O	?	3.9%	?	25.9µM*	-38.8%
Cc1cccn2c(=O)c(/C=C(\C#N)c3nc4ccccc4[nH]3)c(Oc3ccc(C(C)(C)C)cc3)nc12	5.1%	2.1%	/	-13.7%	/
O=C(CN(Cc1cccs1)S(=O)(=O)c1ccc(S(=O)(=O)NC2CCCCC2)cc1)Nc1ccccc1	20.6µM*	4.6%	-9.3%	18.4µM*	-6.3%[10 µM]
COc1ccccc1CNc1nc(C)c(C(C)=O)s1	20.6µM*	14.4%	-17.5%	16.4µM*	?
NNC(=S)NC1CCS(=O)(=O)C1 (configuration not stated)	1.0%	7.7%	4.47µM*	4.2%	2.82µM*
O=C(NCC1CCCO1)c1ccc2c(c1)N(Cc1ccccc1)C(=O)CS2=O (configuration not stated)	14.6µM*	?	0.0%	?	26.6%
Oc1ccccc1-c1ccn[nH]1	-19.8%	-0.4%	/	-16.9%	/
O=C(NCc1ccco1)C1CCCN(S(=O)(=O)c2cccc3cccnc23)C1 (configuration not stated)	?	-3.7%	-5.9%	-29.4%	0.0%
Cc1cc(C(=O)Cn2nc(C(=O)O)c3ccccc3c2=O)c(C)n1CCc1ccc(F)cc1	16.4µM*	8.2%	17.5%	?	-3.8%
O=C(Nc1nccs1)c1ccc(Cl)c([N+](=O)[O-])c1	5.0%	7.6%	4.47µM*	2.8%	6.31µM*
CC1CCCCC1NC(=O)c1ccco1 (configuration not stated)	-2.7%	-18.9%	/	0.1%	/
CCOCCCn1c(SCC(=O)Nc2ccccc2OC)nc2ccccc2c1=O	?	0.9%	-4.0%	16.4µM*	?
CCN(CC)c1ccc(/C=N/NC(=O)Nc2nonc2N)cc1	-9.3%	5.3%	-99.1%	-19.1%	7.08µM*
CCCCNc1ccc(C(CC(N)=O)NC(=O)Cc2cccc3ccccc23)cc1[N+](=O)[O-] (configuration not stated)	-7.2%	2.5%	-5.7%	-21.5%	15.0%
CCCCC[C@H](C)N1C[C@@H](COCc2ccccc2)Oc2cc(N3CCC[C@H]3COC)ccc2S1(=O)=O	?	/	/	18.4µM*	/
